Experimental data published in PubChem BioAssay AID1259422 (The Scripps Research Institute Molecular Screening Center, 2018).
About 9,300 (1.5%) of roughly 640,000 compounds were called active. For the sample, actives were picked, then their nearest neighbours and some compounds at random. A number with no mark means an inactive call. Cut-off read from the data, not from the text of the source: active = inhibition above about 32%; inactive = the rest.

Experiment: TEAD-YAP interaction inhibition, primary screen, TEAD-YAP interaction inhibitor project, luminescence, HEK-TIYL cells (AID 1259422);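 note: 0% = median of test compound wells and 100% = reference inhibitor wells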
Conditions: TEAD-Gal4/YAP UAS-luciferase luminescence, at 9.12 µM, active compounds read high

| SMILES | inhibition |
| --- | --- |
| Cc1ccc(Cc2cnc(NC(=O)CCl)s2)cc1 | 24.8% |
| O=C(N/N=C\c1ccc([N+](=O)[O-])c(O)c1)c1ccc2c(c1)OCO2 | 42.6% (active) |
| CCN(CC)C(=O)C1CCCN(c2cc(NCc3ccccc3)ncn2)C1 (stereo unspecified) | -14.4% |
| CCOC(=O)c1cnc2c(C)c(C)ccc2c1NCCCN(C)C | 81.7% (active) |
| COc1ccc(CC(=O)N/N=C(\C)c2ccccn2)cc1OC | 2.58% |
| O=C1C(=O)N(CCCn2ccnc2)C(c2ccc(Cl)cc2)/C1=C(/O)c1ccccc1 (stereo unspecified) | 7.39% |
| Cc1cc(/C=C2\Sc3ccccc3N2C)cc(C)[n+]1CCO | 73.5% (active) |
| COc1cc(Nc2nc(NCc3nc4ccccc4[nH]3)c3ncn(C(C)C)c3n2)cc(OC)c1OC | 47.9% (active) |
| Cc1ccc(CCC(=O)Nc2ncc(Cc3cc(Cl)ccc3Cl)s2)o1 | 43.6% (active) |
| O=S(=O)(c1ccc(F)c(Cl)c1)N1CCC(Cn2cnc3ccccc32)CC1 | 7.12% |
| CCC(C)N1C(=O)C2C(C(=O)Nc3ccc(F)c(Cl)c3)C3C=CC2(O3)C1C(=O)NC1CCCC(C)C1C (stereo unspecified) | -20.7% |
| Cn1ncc(Cl)c1-c1nc2ccccc2[nH]1 | -8.92% |
| CCOC(=O)c1ccc(NC(=O)N2CCN(c3nc(-c4ccccc4)cs3)CC2)cc1 | -7.79% |
| COc1ccc(S(=O)(=O)N2CCCc3ccccc32)cc1Cl | 36.9% (active) |
| O=C(c1ccc2nc3ccc(Cl)cc3c(=O)n2c1)N1CCN(c2ccccc2)CC1 | 5.05% |
| O=C1CCCN1CCCNc1nc(Nc2ccncn2)nc2c1ncn2-c1ccsc1 | 50.5% (active) |
| Cc1nc2c3ccccc3n3c(CCCC(=O)NCc4cccnc4)nnc3n2n1 | -0.28% |
| Cn1ncc2c(NCc3cccnc3)ncnc21 | 3.93% |
| COC(=O)C1CCN(C(=O)c2ccc(Cl)c([N+](=O)[O-])c2)CC1 | 1.51% |
| CC1=C/C(=N\S(=O)(=O)c2ccccc2)C=C(Br)C1=O | -6.31% |
| NC(=O)COC(=O)c1cccc(S(=O)(=O)NCc2ccccc2)c1 | -3.84% |
| CCOC(=O)c1ccc(NC(=O)CSc2nnnn2-c2ccc([N+](=O)[O-])cc2)cc1 | -1.87% |
| COc1cc(OC)c(OC)cc1/C=N/NC(=O)c1ccccn1 | -43.7% |
| Cc1nn(C(=O)N(C)c2ccccc2)c(C)c1Br | 5% |

| SMILES | inhibition |
| --- | --- |
| COc1ccc(CC2(CCC(=O)NCc3nc(C)cs3)CCC(=O)N2)c2ccccc12 (stereo unspecified) | -13.4% |
| CC(C)(C)C(=O)Nc1scc(-c2ccc(Br)cc2)c1C(=O)O | 38.7% (active) |
| O=C(Cc1cccc(Cl)c1)NCc1ccccc1 | -42.3% |
| CC1CCCN(C(=O)CN2C(=O)c3ccccc3S2(=O)=O)C1 (stereo unspecified) | 32.8% (active) |
| Cc1nc2ccccn2c1CN1CCN(CC(O)COCc2ccc(Cl)cc2)CC1 (stereo unspecified) | 22.8% |
| COc1ccc(-c2nc(N)c3[nH]cnc3n2)cc1 | -34% |
| c1ccc(Oc2ccc(Nc3nc(Nc4ccccn4)nc4c3ncn4-c3ccsc3)cc2)cc1 | 2.53% |
| FC(F)(F)c1cccc(Nc2nccn3c(-c4ccc(N5CCOCC5)cc4)cnc23)c1 | 9.67% |
| COc1ccc(-c2nc3ncnc(NCc4ccccc4)c3[nH]2)cn1 | 45% (active) |
| Cc1cccc(N2CCN(C(=O)c3cccc(N4C(=O)C(C)CS4(=O)=O)c3)CC2)c1 (stereo unspecified) | -2.6% |
| CC12CC3(C)CC(O)(C1)CC(C(=O)c1ccccc1)(C2)C3 | -1.77% |
| O=C1c2ccccc2OCCN1Cc1ccc(F)cc1 | -3.96% |
| CN(C(=O)c1cccs1)C(Cc1ccccc1)C1CCN(C(=O)C2CCOC2)CC1 (stereo unspecified) | -13% |
| Cc1nnc(SCC(=O)c2ccc3c(c2)OCCO3)o1 | -48.4% |
| CC1=C(C#N)C(c2ccc3c(c2)OCO3)C2=C(CC(C)(C)CC2=O)N1 (stereo unspecified) | 10.8% |
| CC1CCCC(NC(=O)CCCn2nnc3ccccc3c2=O)C1C (stereo unspecified) | -2.4% |
| C=CCOC(=O)N1CCC(C(=O)NC(c2ccc(F)cc2)c2ccccn2)CC1 (stereo unspecified) | 6.83% |
| O=C(Oc1cc(-c2ccc(Cl)cc2)c2oc(=O)sc2c1)c1ccccc1 | -3.66% |
| FC(F)(F)c1ccc(Cn2cnc3c(NCc4cccc(C(F)(F)F)c4)nc(Nc4ccc(N5CCOCC5)cc4)nc32)cc1 | 2.31% |
| c1ccc(CNc2nc(N3CCN(c4ccccn4)CC3)nc3c2ncn3-c2ccsc2)cc1 | -1.71% |
| Cc1ncn(-c2ccc(Nc3nccc(-c4cc(C#N)cc(NC5CCN(C)CC5)c4)n3)cc2)n1 | 16.9% |
| CC(C)n1c(Nc2cnccn2)nc2c(NCCc3ccc(O)cc3)ncnc21 | 14.1% |
| CC(=O)Nc1ccc(S(=O)(=O)Nc2ccc(-c3nc4cccnc4s3)cc2)cc1 | 7.3% |
| COc1cc(Nc2cc(C)nc(Nc3nc4ccccc4n3C)n2)cc(OC)c1OC | 1.6% |

| SMILES | inhibition |
| --- | --- |
| c1ccc(-n2cnc3c(NCc4nc5ccccc5[nH]4)nc(Nc4nccc5ccccc45)nc32)cc1 | 7.74% |
| Cc1ccc(N(C(=O)c2snc(C(N)=O)c2N)C(C)C(=O)NC(C)(C)C)cc1C (stereo unspecified) | -0.01% |
| COc1ccc(S(=O)(=O)/N=C2/C=C(Nc3ccc(O)cc3)C(=O)c3ccccc32)cc1 | 99.3% (active) |
| CN1CCN(c2ncnc3c2c(-c2ccccc2)cn3-c2ccccc2)CC1 | 4.3% |
| CCOc1ccc(Br)cc1CSC(=N)N | 55.7% (active) |
| Cc1ccc(S(=O)(=O)N2CCCC2C(=O)NCCO)cc1 (stereo unspecified) | -1.16% |
| CC(=O)/C(C(=N)N1CCN(c2cccc(Cl)c2)CC1)=C(/C)O | -6.64% |
| COC(CNc1cc(-c2ccc(F)cc2)nc(-c2ccccn2)n1)OC | 42.7% (active) |
| CCOc1ccc(/C=N/Nc2ncnc3nc[nH]c23)cc1 | 81.1% (active) |
| O=C(NCc1ccccn1)c1cc(=O)c2ccccc2o1 | 0.58% |
| Cc1cc2c(N(C)C3CCCCC3)ncnc2s1 | -14.3% |
| COc1ccccc1Cn1c(SCC(=O)Nc2ccc(N(C)C)cc2)nc2ccccc2c1=O | -7.65% |
| CCN(CC)CCCN(Cc1ccco1)C(=S)Nc1cc(C)c(Cl)cc1OC | 3.59% |
| Cc1ccc(NC(=O)Cc2cccc3ccccc23)c([N+](=O)[O-])c1 | -15.6% |
| COc1cccc(/C=N/Nc2ncc(C(F)(F)F)cc2Cl)c1O | 49.5% (active) |
| COCCNC(=O)/C=C/c1ccc(Br)cc1 | -24.8% |
| CCn1c(SCC(=O)N2CCc3ccccc32)nnc1-c1ccccc1 | -0.23% |
| O=C(Nc1cccnc1Cl)c1cc2nc3c(c(C(F)(F)F)n2n1)CCc1ccccc1-3 | 5.92% |
| CC(=O)Nc1ccc2nc(SCC(=O)Nc3ccccc3F)sc2c1 | -58.7% |
| COc1ccccc1-c1cnnc(N/N=C/c2cccc(OC)c2OCC(=O)O)n1 | 15% |
| CC(C)CCNC(=O)C1CC(=O)N(C2CCCCC2)C1 (stereo unspecified) | 1.78% |
| COc1cc(OC)cc(C(=O)Nc2cc(C(=O)Nc3ccc(OC)c(OC)c3)ccc2N2CC3CC(C2)c2cccc(=O)n2C3)c1 (stereo unspecified) | -0.12% |
| COc1ccc(OC)c(NC(=O)CSc2nc3cc(OC)ccc3cc2C#N)c1 | 6.71% |
| CCCCSCCC(=O)O | -16.4% |

| SMILES | inhibition |
| --- | --- |
| OCCNc1ncnc2c1cnn2-c1ccccc1 | -28.4% |
| COC(=O)/C=C1/C(=O)Nc2ccccc21 | 63.4% (active) |
| Nc1ccc(Sc2ccccc2[N+](=O)[O-])cc1 | -0.16% |
| CCCn1nnnc1NC(=O)c1ccc(-c2cccc(Cl)c2)o1 | -16.9% |
| COc1cccc(C(=O)NC(=S)Nc2ccc(Br)c(C)n2)c1 | -5.25% |
| Cn1nccc1-c1cc(F)cc(-c2ccnc(Nc3ccc(-n4cnc(N5CCOCC5)n4)cc3)n2)c1 | 9.9% |
| Oc1ccc(/C=N/Nc2nn[nH]n2)c(O)c1 | -11.8% |
| Fc1ccc(C2C=C(c3cccs3)NC(=S)N2)cc1 (stereo unspecified) | 13.5% |
| COc1cc(NC(=O)CC(C)C)c(C(=O)O)cc1OC | 12.1% |
| O=C(Nc1cccc(O)c1)c1cccnc1 | 24.2% |
| O=C1CCCN1CCCNc1cc(N2CCN(c3ccccn3)CC2)ncn1 | 6.77% |
| CC1=CC2=NC(=O)/C(=C\c3cc(C)n(-c4cccc(C)c4C)c3C)C(=N)N2O1 | 9.28% |
| O=C(NCc1ccon1)c1cccc(OC2CCN(C(=O)C3CC3)CC2)c1 | -8.88% |
| CCOc1ccc(C(NC(=O)c2cc(OC)c(OC)c(OC)c2)c2cc(Cl)c3cccnc3c2O)cc1 (stereo unspecified) | 9.91% |
| O=C(c1cc(Cl)ccc1Cl)N1CCN(c2ccc(F)cc2)CC1 | 10.3% |
| COc1ccc(OC)c(C2/C(=C(\O)c3ccc(Br)cc3)C(=O)C(=O)N2CCCn2ccnc2)c1 (stereo unspecified) | -4.36% |
| NC1=NC(=O)/C(=C\c2ccc3c(c2)OCO3)S1 | 46.8% (active) |
| O=C(Nc1sc2c(c1C(=O)O)CCCC2)c1cc2ccccc2o1 | 50.1% (active) |
| O=c1oc2cc(O)ccc2cc1-c1ccc(F)cc1 | 36% (active) |
| Clc1ccccc1-c1cnn2c(N3CCOCC3)ccnc12 | 16.7% |
| O=C(NC(Cc1c[nH]c2ccccc12)c1nnc2n1CCC2)c1ccccc1Cl (stereo unspecified) | 4.18% |
| CC(=O)Oc1ccc(C(=O)N(C(=O)c2ccc(OC(C)=O)cc2)c2cc(C)ccn2)cc1 | 47.4% (active) |
| CCOc1ccccc1C1C(C#N)=C(N)Oc2ccc3ccccc3c21 (stereo unspecified) | -6.22% |
| COc1ccccc1N1CCN(c2ncnc3sc(C(=O)N4CCCCC4C)c(C)c23)CC1 (stereo unspecified) | 6.82% |
